# Values joined by “and” are separate entries in the source; they are usually repeats but may differ in a detail not shown here. Identical values can stand only once. Results filed as inconclusive are left out. A call without a number means that no potency is given here. Active and inactive are the calls of the source. Unless noted, calls come from the whole dose curve; as a rule, active = well fitted curve in the direction sought with a large enough effect; inconclusive = small, poorly fitted or top-dose-only effect, or another doubt; inactive = no such curve, though single readings can be large; an effect the other way counts as inactive or inconclusive.
# Assays:
# [1] = Nrf2 qHTS screen for inhibitors: Validation (AID 493153; active = well fitted inhibition curve with a large enough effect in the main read-out, with a control signal flat, not every such curve was filed as active); details: viability change: measured here: cytotoxicity max response
# Summary of the method: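 A549 cells carrying ARE-firefly luciferase reporter, 5000 cells/well in 5% FBS OPTI-MEM, treated with compound over a concentration series for 18-24 h at 37 C. Luciferase luminescence gave Nrf2 activity; CellTiter-Fluor fluorescence gave viability.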
# [2] = qHTS for Inhibitors of Cell Surface uPA Generation: Validation Assay (AID 493164)
# Summary of the method: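 RAW 264.7 cells (4000/well) were plated overnight, then exposed for 18 h at 37 C, 5% CO2 to compounds in a 7-point 1:5 titration (2.45 nM–38.3 uM final). Intracellular ATP was read by ATP-Lite luminescence.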
# [3] = Validation screen for small molecules that induce DNA re-replication in SW480 colon adenocarcinoma cells (AID 504364)
# Summary of the method: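 SW480 cells (250/well) exposed 48 h at 37 C, 5% CO2, then Hoechst-stained 40 min. Nuclear DNA content imaged by fluorescence scanning (405 nm excitation, 500-530 nm emission); re-replication scored as increased nuclei with elevated intensity.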
# [4] = target: Peptidyl-prolyl cis-trans isomerase NIMA-interacting 1 (Homo sapiens) (UniProt Q13526); experiment: qHTS Validation Assay to Find Inhibitors of Pin1 (AID 504536; active = well fitted inhibition curve with a large enough effect in the polarisation, with a control signal flat, not every such curve was filed as active; the % refers to the polarisation)
# Chain of Peptidyl-prolyl cis-trans isomerase NIMA-interacting 1 (Homo sapiens) (Q13526 whole entry, looked up): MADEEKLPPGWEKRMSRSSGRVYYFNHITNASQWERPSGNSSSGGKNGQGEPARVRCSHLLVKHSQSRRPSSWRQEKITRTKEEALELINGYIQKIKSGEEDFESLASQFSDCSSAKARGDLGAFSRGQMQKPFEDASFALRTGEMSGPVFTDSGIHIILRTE
# Summary of the method: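 Fluorescence polarization competition: compounds (titration) displace HiFluor-488-labeled Pin1-1b peptide from Pin1 (0.3 uM final) in pH 7.5 HEPES buffer with DTT, 10 min at room temperature; %Activity normalized to no-enzyme wells, curves fitted.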
# [5] = target: Phosphoglycerate kinase, glycosomal (Trypanosoma brucei brucei) (UniProt P07378); experiment: qHTS Validation Assay to Find Inhibitors of Phosphoglycerate Kinase (AID 504547)
# Chain of Phosphoglycerate kinase, glycosomal (Trypanosoma brucei brucei) (P07378 whole entry, looked up): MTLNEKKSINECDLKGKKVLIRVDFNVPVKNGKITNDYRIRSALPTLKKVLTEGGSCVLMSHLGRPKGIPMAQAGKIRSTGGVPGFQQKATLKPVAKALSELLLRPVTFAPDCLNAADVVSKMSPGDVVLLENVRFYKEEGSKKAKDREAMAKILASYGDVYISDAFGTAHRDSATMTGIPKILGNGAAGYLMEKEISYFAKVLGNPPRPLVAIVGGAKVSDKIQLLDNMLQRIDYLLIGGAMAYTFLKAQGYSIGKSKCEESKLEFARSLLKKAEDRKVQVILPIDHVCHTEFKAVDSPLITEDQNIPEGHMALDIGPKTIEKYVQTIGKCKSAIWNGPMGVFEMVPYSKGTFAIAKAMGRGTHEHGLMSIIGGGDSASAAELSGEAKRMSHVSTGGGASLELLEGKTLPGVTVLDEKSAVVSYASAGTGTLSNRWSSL
# Summary of the method: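 Substrate/PGK mix plus compound; reaction started with GAPDH (100nM final) to form 1,3-BPG; 60 min RT; Kinase-Glo Plus 10 min; luminescence. TEA 100mM pH 7.6, MgCl2 5mM, Tween-20 0.01%.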
# [6] = target: Ubiquitin carboxyl-terminal hydrolase 1 (Homo sapiens) (UniProt O94782); experiment: Inhibitors of USP1/UAF1: Pilot qHTS (AID 504865);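 note: rhodamine fluorescence freed from ubiquitin-rhodamine substrate followed over time; top concentration of the series differs between compounds; nearly all actives have a fitted effect of over 35% in size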
# Chain of Ubiquitin carboxyl-terminal hydrolase 1 (Homo sapiens) (O94782 whole entry, looked up): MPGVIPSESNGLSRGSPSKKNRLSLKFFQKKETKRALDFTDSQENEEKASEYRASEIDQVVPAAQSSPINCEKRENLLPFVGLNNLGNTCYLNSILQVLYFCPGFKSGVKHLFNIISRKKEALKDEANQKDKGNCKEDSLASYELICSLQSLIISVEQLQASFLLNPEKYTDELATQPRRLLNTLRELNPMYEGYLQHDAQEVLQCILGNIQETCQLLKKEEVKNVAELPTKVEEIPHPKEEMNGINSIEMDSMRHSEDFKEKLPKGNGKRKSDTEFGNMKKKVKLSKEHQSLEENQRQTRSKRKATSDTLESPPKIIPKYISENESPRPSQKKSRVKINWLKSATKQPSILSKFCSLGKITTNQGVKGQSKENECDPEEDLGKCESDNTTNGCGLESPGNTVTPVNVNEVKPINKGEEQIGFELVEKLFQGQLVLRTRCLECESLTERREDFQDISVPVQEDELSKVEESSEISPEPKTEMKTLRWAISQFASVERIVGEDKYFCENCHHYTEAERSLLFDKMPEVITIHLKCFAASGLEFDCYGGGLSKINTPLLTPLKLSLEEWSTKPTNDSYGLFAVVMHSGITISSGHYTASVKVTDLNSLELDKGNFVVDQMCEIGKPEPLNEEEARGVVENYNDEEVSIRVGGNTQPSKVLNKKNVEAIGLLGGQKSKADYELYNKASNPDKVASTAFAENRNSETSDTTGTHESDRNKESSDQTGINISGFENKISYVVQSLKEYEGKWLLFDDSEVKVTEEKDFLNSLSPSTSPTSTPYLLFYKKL
# Summary of the method: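 USP1/UAF1 complex (1nM) preincubated with compound 15 min at room temperature, then Ub-Rho substrate (150nM final) added. Fluorescence read kinetically at 480/540 nm, 6 reads every 60 seconds. Buffer: 50mM HEPES pH 7.8, 0.5mM EDTA, 0.1 mg/ml BSA, 1mM TCEP, 0.01% Tween-20.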
# [7] = qHTS for Inhibitors of ATXN expression: Validation of Cytotoxic Assay (AID 588349)
# Summary of the method: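 HEK293 cells treated with titrated compound for 72 hr at 37 degrees C; viability read as intracellular ATP by CellTiter Glo luminescence.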
# [8] = target: Galactokinase (Homo sapiens) (UniProt P51570); experiment: qHTS Validation Assay for Inhibitors of Human Galactokinase (GALK) (AID 493189)
# Chain of Galactokinase (Homo sapiens) (P51570 whole entry, looked up): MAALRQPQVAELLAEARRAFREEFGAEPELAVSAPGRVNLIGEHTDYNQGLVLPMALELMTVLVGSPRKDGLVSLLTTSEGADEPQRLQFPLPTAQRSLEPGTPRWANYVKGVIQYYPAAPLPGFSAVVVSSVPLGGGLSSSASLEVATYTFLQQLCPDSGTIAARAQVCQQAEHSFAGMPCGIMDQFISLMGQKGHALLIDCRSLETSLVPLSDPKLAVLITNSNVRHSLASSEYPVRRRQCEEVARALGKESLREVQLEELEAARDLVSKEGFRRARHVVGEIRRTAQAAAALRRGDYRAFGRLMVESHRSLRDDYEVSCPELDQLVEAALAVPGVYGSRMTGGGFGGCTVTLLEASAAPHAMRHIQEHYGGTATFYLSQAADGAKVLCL
# Summary of the method: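 GALK (5 nM) with 35 uM ATP and 100 uM galactose in HEPES pH8.0, MgCl2, NaCl, DTT, BSA; 1 h at room temperature. Residual ATP read by Kinase-Glo Plus luminescence after 10 min.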
# [9] = target: Glucocorticoid receptor (Homo sapiens) (UniProt P04150); experiment: qHTS assay for small molecule antagonists of glucocorticoid receptor signaling (AID 588533; active = well fitted inhibition curve with a large enough effect in the signal ratio, with a control signal flat, not every such curve was filed as active; the % refers to the signal ratio;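 note: cells stimulated with 2 nM dexamethasone as agonist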; note: potency is the fitted concentration of half-maximal effect)
# Summary of the method: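 Antagonist-mode qHTS: compound titrations added to GRE-bla HeLa cells, then dexamethasone 2 nM final; 18 h, 37 C. CCF4 FRET fluorescence normalized to dexamethasone and DMSO; IC50 from Hill fit.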
# [10] = target: Bile acid receptor (Homo sapiens) (UniProt Q96RI1); experiment: qHTS assay for small molecule antagonists of farnesoid X receptor signaling (AID 588526; calls by dose curve)
# Chain of Bile acid receptor (Homo sapiens) (Q96RI1 whole entry, looked up): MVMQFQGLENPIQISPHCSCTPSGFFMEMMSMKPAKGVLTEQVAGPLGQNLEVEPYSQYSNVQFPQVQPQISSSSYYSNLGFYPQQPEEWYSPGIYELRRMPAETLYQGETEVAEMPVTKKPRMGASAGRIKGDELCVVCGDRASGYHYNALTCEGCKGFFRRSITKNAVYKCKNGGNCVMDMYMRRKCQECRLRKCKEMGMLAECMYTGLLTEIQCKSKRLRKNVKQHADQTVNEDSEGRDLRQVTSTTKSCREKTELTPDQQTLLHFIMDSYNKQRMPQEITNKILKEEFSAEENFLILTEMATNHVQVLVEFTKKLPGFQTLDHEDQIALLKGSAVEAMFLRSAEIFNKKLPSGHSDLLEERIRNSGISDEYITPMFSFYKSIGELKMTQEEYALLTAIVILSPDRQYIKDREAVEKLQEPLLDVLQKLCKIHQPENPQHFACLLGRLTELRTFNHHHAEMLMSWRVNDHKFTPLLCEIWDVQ
# Summary of the method: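 Concentration-response titrations were fitted to the Hill equation for half-maximal inhibition and maximal response, with data normalised to 50 uM chenodeoxycholic acid and DMSO control wells. Cells: FXR-UAS-bla HEK293T, dialyzed FBS.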
# [11] = qHTS assay for small molecule antagonists of peroxisome proliferator-activated receptor delta signaling (AID 588535; active = well fitted inhibition curve with a large enough effect in the signal ratio, with a control signal flat, not every such curve was filed as active; the % refers to the signal ratio;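 for max response: cells co-treated with a PPAR-delta agonist as stimulator during compound exposure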); details: HEK293T PPARd-UAS-bla, beta-lactamase FRET ratio, 18 h; 460 nm channel
# Summary of the method: (§1)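 Reporter: UAS-bla under PPAR-delta response element, HEK293T host. Medium: 2% charcoal/dextran FBS. Dosing: titration, 18 hrs, 37 C. Detection: CCF4, 2 hrs RT, 405 ex/460 and 530 em.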
# [12] = target: Peroxisome proliferator-activated receptor delta (Homo sapiens) (UniProt Q03181); experiment: as above
# Chain of Peroxisome proliferator-activated receptor delta (Homo sapiens) (Q03181 whole entry, looked up): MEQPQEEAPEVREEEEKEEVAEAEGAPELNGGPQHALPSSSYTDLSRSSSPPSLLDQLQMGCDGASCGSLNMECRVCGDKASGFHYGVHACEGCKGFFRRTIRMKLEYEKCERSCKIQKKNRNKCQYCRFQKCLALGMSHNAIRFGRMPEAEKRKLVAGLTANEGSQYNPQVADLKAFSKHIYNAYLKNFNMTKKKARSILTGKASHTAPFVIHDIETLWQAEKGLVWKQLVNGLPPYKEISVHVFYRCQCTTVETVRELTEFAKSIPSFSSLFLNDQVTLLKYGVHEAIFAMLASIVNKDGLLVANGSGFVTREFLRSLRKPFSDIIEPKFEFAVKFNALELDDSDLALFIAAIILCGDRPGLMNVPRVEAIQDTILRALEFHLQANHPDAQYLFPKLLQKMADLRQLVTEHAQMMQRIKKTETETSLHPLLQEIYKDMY
# Summary of the method: as §1
# [13] = target: Peroxisome proliferator-activated receptor gamma (Homo sapiens) (UniProt P37231); experiment: qHTS assay for small molecule agonists of peroxisome proliferator-activated receptor gamma signaling (AID 588536; active = well fitted curve in the direction sought with a large enough effect in the signal ratio, with a control signal flat, not every such curve was filed as active; the % refers to the signal ratio)
# Chain of Peroxisome proliferator-activated receptor gamma (Homo sapiens) (P37231 whole entry, looked up): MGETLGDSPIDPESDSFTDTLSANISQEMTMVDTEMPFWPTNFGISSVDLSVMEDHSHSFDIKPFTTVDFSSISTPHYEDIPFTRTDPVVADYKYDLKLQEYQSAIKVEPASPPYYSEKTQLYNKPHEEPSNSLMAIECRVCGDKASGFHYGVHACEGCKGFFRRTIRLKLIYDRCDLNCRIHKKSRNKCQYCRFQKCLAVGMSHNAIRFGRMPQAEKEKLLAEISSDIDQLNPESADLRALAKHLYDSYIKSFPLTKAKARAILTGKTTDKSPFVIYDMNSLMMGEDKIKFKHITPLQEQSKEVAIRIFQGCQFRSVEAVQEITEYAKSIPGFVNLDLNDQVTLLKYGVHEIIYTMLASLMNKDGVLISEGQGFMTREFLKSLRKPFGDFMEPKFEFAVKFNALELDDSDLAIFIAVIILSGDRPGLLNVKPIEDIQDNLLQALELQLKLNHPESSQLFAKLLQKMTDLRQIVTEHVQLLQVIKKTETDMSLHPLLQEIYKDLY
# Summary of the method: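 Ratiometric blue/green fluorescence (405 nm excitation; 460 and 530 nm emission) from CCF4-loaded HEK293 reporter cells serves as signal. Exposure to test compounds lasts 16 h at 37 C in medium containing 1% charcoal/dextran-treated serum.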
# [14] = target: Vitamin D3 receptor (Homo sapiens) (UniProt P11473); experiment: qHTS assay for small molecule antagonists of vitamin D receptor signaling (AID 588541; calls by dose curve;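 note: receptor activated by calcitriol during compound treatment; series mostly up to about 77 µM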)
# Summary of the method: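 VDR-UAS-bla HEK293T cells (2000/well, 2% charcoal-stripped FBS) were treated with titrated compounds plus 1-alpha,25-dihydroxyvitamin D3 (50 nM or 3 nM final) for 16 h at 37 C. CCF4 beta-lactamase fluorescence was read; Hill fits gave IC50.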
# [15] = target: Glucocorticoid receptor (Homo sapiens) (UniProt P04150); experiment: qHTS assay for small molecule agonists of glucocorticoid receptor signaling (AID 588532; active = well fitted curve in the direction sought with a large enough effect in the signal ratio, with a control signal flat; the % refers to the signal ratio); details: HeLa MMTV-bla, beta-lactamase ratio, agonist, 18 h; stronger effect = higher value; percent of dexamethasone control, DMSO zero
# Summary of the method: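 Titration series, up to 92 uM, applied to GRE-bla HeLa cells for 18 h at 37 C. Detection by CCF4 FRET substrate after 2 h at RT.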
# [16] = target: Estrogen receptor (Homo sapiens) (UniProt P03372); experiment: qHTS assay for small molecule agonists of estrogen receptor alpha signaling (AID 588514; calls by dose curve; note: nearly all actives have a fitted effect of over 70% in size)
# Chain of Estrogen receptor (Homo sapiens) (P03372 whole entry, looked up): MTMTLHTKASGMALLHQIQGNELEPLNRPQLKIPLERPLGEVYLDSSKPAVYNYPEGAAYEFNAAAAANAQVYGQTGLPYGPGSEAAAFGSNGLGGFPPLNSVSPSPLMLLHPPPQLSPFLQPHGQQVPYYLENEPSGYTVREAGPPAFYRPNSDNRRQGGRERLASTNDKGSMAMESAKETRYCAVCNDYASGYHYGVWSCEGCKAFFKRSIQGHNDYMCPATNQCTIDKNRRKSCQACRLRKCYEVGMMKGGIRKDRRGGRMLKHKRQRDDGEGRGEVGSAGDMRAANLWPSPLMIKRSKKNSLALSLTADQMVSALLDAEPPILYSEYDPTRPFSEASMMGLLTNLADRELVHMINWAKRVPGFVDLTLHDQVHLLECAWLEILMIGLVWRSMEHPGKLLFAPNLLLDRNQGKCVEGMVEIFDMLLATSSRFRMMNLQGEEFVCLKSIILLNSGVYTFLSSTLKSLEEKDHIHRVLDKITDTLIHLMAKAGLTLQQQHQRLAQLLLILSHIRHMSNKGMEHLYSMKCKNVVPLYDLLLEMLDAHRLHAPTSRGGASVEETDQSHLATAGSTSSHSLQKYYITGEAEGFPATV
# Summary of the method: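 ER-alpha-UAS-bla GripTite HEK293 cells, 5000/well in 2% charcoal/dextran-stripped FBS medium, treated with compound titrations 18 h at 37 C. CCF4 beta-lactamase read by fluorescence after 2 h RT; normalised to 20 nM 17-beta-estradiol (100%) and DMSO (0%), Hill fit for EC50 and efficacy.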
# [17] = target: Androgen receptor (Homo sapiens) (UniProt P10275); experiment: qHTS assay for small molecule agonists of androgen receptor signaling (AID 588515; active = well fitted curve in the direction sought with a large enough effect in the signal ratio, with a control signal flat; the % refers to the signal ratio); details: AR-UAS-bla HEK293, beta-lactamase ratio, agonist 16 h; stronger effect = higher value
# Chain of Androgen receptor (Homo sapiens) (P10275 whole entry, looked up): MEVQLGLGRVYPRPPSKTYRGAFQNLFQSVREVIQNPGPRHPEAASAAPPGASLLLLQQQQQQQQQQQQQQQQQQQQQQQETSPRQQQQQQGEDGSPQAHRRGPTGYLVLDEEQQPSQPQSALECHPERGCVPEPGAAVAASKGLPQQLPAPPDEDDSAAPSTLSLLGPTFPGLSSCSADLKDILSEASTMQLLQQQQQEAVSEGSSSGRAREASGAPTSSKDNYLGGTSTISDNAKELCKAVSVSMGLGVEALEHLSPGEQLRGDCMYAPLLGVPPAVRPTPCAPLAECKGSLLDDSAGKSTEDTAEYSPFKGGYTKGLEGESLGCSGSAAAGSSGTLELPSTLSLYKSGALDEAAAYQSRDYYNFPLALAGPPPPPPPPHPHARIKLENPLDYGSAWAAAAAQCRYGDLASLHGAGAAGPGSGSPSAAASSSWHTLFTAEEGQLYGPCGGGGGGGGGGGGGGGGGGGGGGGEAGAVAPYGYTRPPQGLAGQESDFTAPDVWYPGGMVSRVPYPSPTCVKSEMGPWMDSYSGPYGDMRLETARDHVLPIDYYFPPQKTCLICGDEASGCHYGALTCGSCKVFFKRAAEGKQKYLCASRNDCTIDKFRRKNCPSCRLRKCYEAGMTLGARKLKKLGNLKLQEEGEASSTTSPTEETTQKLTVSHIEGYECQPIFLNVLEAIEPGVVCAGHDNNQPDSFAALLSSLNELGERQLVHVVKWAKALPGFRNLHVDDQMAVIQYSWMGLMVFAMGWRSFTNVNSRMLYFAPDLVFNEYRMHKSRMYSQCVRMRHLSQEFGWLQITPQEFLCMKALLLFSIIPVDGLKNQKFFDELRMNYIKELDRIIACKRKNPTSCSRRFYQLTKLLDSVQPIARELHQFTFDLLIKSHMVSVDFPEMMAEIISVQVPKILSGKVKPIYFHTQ
# Summary of the method: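 EC50 and efficacy came from Hill fits of titrations (up to 92 uM) normalized to 30 nM R1881 as 100% and DMSO as 0%. Compound exposure was 16 h at 37 C on AR-UAS-bla HEK293 cells, with a 405/460/530 nm CCF4 fluorescence read.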
# [18] = target: Androgen receptor (Homo sapiens) (UniProt P10275); experiment: qHTS assay for small molecule antagonists of androgen receptor signaling (AID 588516; active = well fitted curve in the direction sought with a large enough effect in the signal ratio, with a control signal flat, not every such curve was filed as active; the % refers to the signal ratio)
# Summary of the method: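 AR-UAS-bla-GripTite HEK 293 cells (2000/well, 5 h at 37 C) received compound titrations, then R1881 at 10 nM final; after 16 h at 37 C, CCF4 dye 2 h RT, beta-lactamase fluorescence read; IC50 from Hill fits.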
# [19] = target: Vitamin D3 receptor (Homo sapiens) (UniProt P11473); experiment: qHTS assay for small molecule agonists of vitamin D receptor signaling (AID 588543; calls by dose curve)
# Summary of the method: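 GeneBLAzer VDR-UAS-bla HEK293T cells in 2% charcoal-stripped FBS medium were dosed with compound titrations for 16 h at 37 °C; CCF4 β-lactamase readout (405 nm ex, 460/530 nm em). EC50 and efficacy from Hill fits, normalized to 50 nM calcitriol (100%) and DMSO (0%).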
# [20] = target: Estrogen receptor (Homo sapiens) (UniProt P03372); experiment: qHTS assay for small molecule antagonists of estrogen receptor alpha signaling (AID 588513; active = well fitted curve in the direction sought with a large enough effect in the signal ratio, with a control signal flat, not every such curve was filed as active; the % refers to the signal ratio)
# Summary of the method: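 ER-alpha-UAS-bla GripTite HEK 293 cells in medium with 2% charcoal/dextran-treated FBS were preincubated 4 h at 37 C, dosed with compound (1:2 titration), stimulated with 0.5nM 17-beta-estradiol for 18 h, then read by CCF4 beta-lactamase fluorescence.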
smiles,measurement,setting,value
Cc1cccc(C)c1OCC(C)N (stereo not given),outcome,[1],inactive
same,viability change,[1],-6.18%
same,outcome,[2],inactive
same,outcome,[3],inactive
same,outcome,[4],inactive
same,outcome,[5],inactive
same,Potency,[6],inactive
same,Potency,[7],inactive
NCCS,outcome,[1],inactive
same,viability change,[1],-10.7%
same,outcome,[2],inactive
same,outcome,[8],inactive
same,outcome,[3],inactive
same,outcome,[4],inactive
same,outcome,[5],inactive
same,Potency,[6],inactive
same,Potency,[7],inactive
O=c1cc(-c2ccc(O)cc2)oc2cc(O)cc(O)c12,outcome,[1],inactive
same,viability change,[1],-8.56%
same,outcome,[2],inactive
same,outcome,[8],inactive
same,outcome,[3],inactive
same,outcome,[4],inactive
same,outcome,[5],inactive
same,Potency,[6],inactive
same,Potency,[7],inactive
same,Potency,[9],31.6 µM (active)
CCN1CCC[C@H]1CNC(=O)c1cc(S(N)(=O)=O)ccc1OC,outcome,[1],inactive
same,viability change,[1],-14.1%
same,outcome,[2],inactive
same,outcome,[8],inactive
same,outcome,[3],inactive
same,outcome,[4],inactive
same,outcome,[5],inactive
same,Potency,[6],inactive
same,Potency,[7],inactive
C[N+](C)(C)CCCCCC[N+](C)(C)C,outcome,[1],inactive
same,viability change,[1],-1.95% and 3.05%
same,outcome,[2],inactive
same,outcome,[8],inactive
same,outcome,[3],inactive
same,outcome,[4],inactive
same,outcome,[5],inactive
same,Potency,[6],inactive
same,Potency,[7],inactive
CC(=O)N[C@@H](CS)C(=O)O,outcome,[1],inactive
same,viability change,[1],13.1%
same,outcome,[2],inactive
same,outcome,[8],inactive
same,outcome,[3],inactive
same,outcome,[4],inactive
same,outcome,[5],inactive
same,Potency,[6],inactive
same,Potency,[7],inactive
same,outcome,[10],inactive
same,Potency,[9],inactive
same,max response,[11],-4.28%
same,outcome,[12],inactive
same,outcome,[13],inactive
same,outcome,[14],inactive
O=C1NC(=O)C(c2ccccc2)(c2ccccc2)N1,outcome,[1],inactive
same,viability change,[1],-3.24%
same,outcome,[2],inactive
same,outcome,[8],inactive
same,outcome,[3],inactive
same,outcome,[4],inactive
same,outcome,[5],inactive
same,Potency,[6],inactive
same,Potency,[7],inactive
same,activation,[15],-3.98% (inactive) and -0.765% (inactive) and -12.7% (inactive)
same,Potency,[9],inactive
same,max response,[11],-66.4% and 31.2% and 54.5%
same,outcome,[12],inactive
same,outcome,[13],inactive
CCN(CC)C(=O)c1ccc(O)c(OC)c1,outcome,[1],inactive
same,viability change,[1],8.03%
same,outcome,[2],inactive
same,outcome,[8],inactive
same,outcome,[3],inactive
same,outcome,[4],inactive
same,outcome,[5],inactive
same,Potency,[6],inactive
same,Potency,[7],inactive
CC(C)NCC(O)COc1cccc2[nH]ccc12 (stereo not given),outcome,[1],inactive
same,viability change,[1],3.18%
same,outcome,[2],inactive
same,outcome,[8],inactive
same,outcome,[3],inactive
same,outcome,[4],inactive
same,outcome,[5],inactive
same,Potency,[6],inactive
same,Potency,[7],inactive
Clc1ccc(Cn2c(CN3CCCC3)nc3ccccc32)cc1,outcome,[1],inactive
same,viability change,[1],1.98%
same,outcome,[2],inactive
same,outcome,[8],inactive
same,outcome,[3],inactive
same,outcome,[4],inactive
same,outcome,[5],inactive
same,Potency,[7],inactive
CC(C)OC(=O)C(C)(C)Oc1ccc(C(=O)c2ccc(Cl)cc2)cc1,outcome,[1],inactive
same,viability change,[1],3.23%
same,outcome,[2],inactive
same,outcome,[8],inactive
same,outcome,[3],inactive
same,outcome,[4],inactive
same,outcome,[5],inactive
same,Potency,[6],inactive
same,outcome,[16],inactive
same,activation,[17],-4% (inactive)
same,outcome,[18],inactive
same,outcome,[10],inactive
same,activation,[15],0.14% (inactive)
same,Potency,[9],inactive
same,max response,[11],43.3%
same,outcome,[12],inactive
same,outcome,[14],inactive
same,outcome,[19],inactive
CC(=O)c1ccc(S(=O)(=O)NC(=O)NC2CCCCC2)cc1,outcome,[1],inactive
same,viability change,[1],1.61%
same,outcome,[2],inactive
same,outcome,[8],inactive
same,outcome,[3],inactive
same,outcome,[4],inactive
same,outcome,[5],inactive
same,Potency,[6],inactive
same,Potency,[7],inactive
same,Potency,[20],inactive
same,outcome,[16],inactive
same,activation,[17],-0.897% (inactive) and 2.97% (inactive)
same,outcome,[18],inactive
same,outcome,[10],inactive
same,activation,[15],9.83% (inactive) and -7.15% (inactive)
same,Potency,[9],inactive
same,max response,[11],3.83% and 9.27%
same,outcome,[12],inactive
same,outcome,[13],inactive
same,outcome,[14],inactive
same,outcome,[19],inactive
CCN(CC)CCNC(=O)c1ccc(N)cc1,outcome,[1],inactive
same,viability change,[1],-14%
same,outcome,[2],inactive
same,outcome,[8],inactive
same,outcome,[3],inactive
same,outcome,[5],inactive
same,Potency,[7],inactive
CC(=O)CCCCn1c(=O)c2c(ncn2C)n(C)c1=O,outcome,[1],inactive
same,viability change,[1],-8.24%
same,outcome,[2],inactive
same,outcome,[8],inactive
same,outcome,[3],inactive
same,outcome,[4],inactive
same,outcome,[5],inactive
same,Potency,[6],inactive
same,Potency,[7],inactive

# Source: PubChem BioAssay (NCATS)
